# Screens as filed in PubChem.
# DT40 TDP1 no CPT: qHTS for Inhibitors of human tyrosyl-DNA phosphodiesterase 1 (TDP1): qHTS in cells in absence of CPT; DT40 Tdp1-/- hTDP1 cells, no CPT, ATP luminescence, 48 h; 420,000 compounds, 15% hits; Potency, µM (doses to about 46.2 µM), for the others: top-dose activity change, negative = growth inhibition, hits mostly inhibitors; note: nearly all actives have a fitted effect of over 55% in size
#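 Growth of hTDP1-complemented DT40 Tdp1-knockout cells is measured by ATP luminescence after at least 48 hr compound exposure at 37 °C, with DMSO substituting for the 20 nM CPT used in the parallel screen.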
# KB-3-1 cytotox: qHTS assay for MDR1-selective chemotherapeutics: Primary screen using the parental adenocarcinoma cell KB-3-1; KB-3-1 viability, CellTiter-Glo ATP luminescence, 72 h; Potency, µM (top dose mostly 46.1 µM), actives largely listed as cytotoxic; 400,000 compounds, 1.4% hits; AID 1347075, 2019; note: nearly all actives have a fitted effect of over 60% in size
#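 Here the drug-naive KB-3-1 line serves as comparator for MDR sub-line selectivity; cells received compound titrations, 72 h at 37 °C, then CellTiter-Glo readout.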
# KB-V1 cytotox: qHTS assay for MDR1-selective chemotherapeutics: Primary screen using the drug-selected MDR subline cells KB-V1. Potency, µM (series often up to 46.1 µM), usual class: cytotoxic. 400,000 compounds, 3.4% hits. KB-V1 MDR cells viability, CellTiter-Glo, 72 h; note: nearly all actives have a fitted effect of over 60% in size
#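 KB-V1 cells (P-gp-expressing MDR subline of KB-3-1) in phenol-red-free DMEM with 10% FBS were exposed to library compounds over a concentration series for 72 h at 37 degrees C. Viability read by CellTiter-Glo luminescence; concentration-effect curves fitted after normalization.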
# HT1080NT lethal: qHTS for induction of synthetic lethality in tumor cells producing 2HG: qHTS for the HT-1080-NT fibrosarcoma cell line | HT-1080-NT fibrosarcoma viability, CellTiter-Glo ATP luminescence, 48 h | Potency, µM (highest dose often 46.1 µM), for the others: top-dose activity, negative = less viability, hits mostly cytotoxic | 360,000 compounds, 1.6% hits;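 note: NT is the 2HG producing partner of a matched IDH1 knockdown line; 0% = DMSO-treated cells and -100% = media-only wells without cells; nearly all actives have a fitted effect of over 55% in size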
#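 Fibrosarcoma NT cells, 750 per well in 5% FBS RPMI, were exposed to compound for 48 hours. Viability: CellTiter-Glo luminescence.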
# DT40 TDP1 CPT: qHTS for Inhibitors of human tyrosyl-DNA phosphodiesterase 1 (TDP1): qHTS in cells in presence of CPT; chicken DT40 Tdp1-/-;hTDP1 cells + 20 nM CPT, ATP luminescence, 48 h; Potency, µM (top dose mostly 46.2 µM), for inactives: at the top dose activity change, negative = growth inhibition, most hits filed as inhibitors; 420,000 compounds, 12% hits; note: nearly all actives have a fitted effect of over 55% in size
#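 Chicken DT40 Tdp1-/- cells stably complemented with human TDP1 were seeded at 400 cells/well in medium containing 20 nM camptothecin, exposed to pin-transferred compounds, and grown at 37 °C for at least 48 hr. Viability was read as ATP luminescence.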
# HT1080 IDH1KD tx: qHTS for induction of synthetic lethality in tumor cells producing 2HG: qHTS for the HT-1080-IDH1KD cell line; HT-1080 IDH1 knockdown viability, ATP luminescence, 48 h; Potency, µM (titrated, usually from 46.1 µM), for inactives: at the top dose activity, negative = toxicity, hits mostly cytotoxic; 360,000 compounds, 2% hits; AID 686971, 2013;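 note: 0% = DMSO wells and -100% = cell-free medium wells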
#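 % activity derives from luminescence (CellTiter-Glo), normalised to DMSO and no-cell wells. HT-1080-IDH1KD cells, 750/well, had 48 h compound exposure at 37 °C.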
# * marks the source's active call; other numbers are inactive results; i = inactive; ? = inconclusive; . = no result shown; ! = not confirmed by another sample; [ ] = dose if it differs, or a comment. An excerpt weighted towards active compounds, which were near 19% of everything screened. Calls come from the whole dose curve; as a rule, active = well fitted curve in the direction sought with a large enough effect; inconclusive = small, poorly fitted or top-dose-only effect, or another doubt; inactive = no such curve, though single readings can be large; an effect the other way counts as inactive or inconclusive. Unless noted, % is set by controls: 0 for no effect and ±100 for the full control effect; potency is the fitted concentration of half-maximal effect.
SMILES,DT40 TDP1 no CPT,KB-3-1 cytotox,KB-V1 cytotox,HT1080NT lethal,DT40 TDP1 CPT,HT1080 IDH1KD tx
OC(c1ccccc1)C1CN(Cc2ccccc2)CCC1(O)c1ccccc1 (stereo not given),?,i,23.1µM*,-6.6%,?,-7.6%
CCc1nc(NCc2ccc3c(c2)OCO3)c2oc3ccccc3c2n1,18.4µM*,?,16.4µM*,-6.7%,13µM*,-12.3%
O=C(N/N=C/c1cc([N+](=O)[O-])ccc1O)C1CC1,18.4µM*,?,i,?,?,?
CC1Cc2ccccc2N1C(=O)CNc1cccc(S(=O)(=O)N2CCCC2)c1 (stereo not given),20.6µM*,i,?,-0.6%,14.6µM*,-1.0%
Cc1nc2ncnn2c(C)c1Cc1cccc(C(F)(F)F)c1,?,i,i,-4.2%,?,-9.6%
CCN(Cc1ccncc1)Cc1ccc2c(c1)CN(C(=O)c1cccc3c(C)c(C)[nH]c13)CCO2,-19.9%,.,.,.,-2.6%,.
Cc1ccc(O)c(N=Nc2ccc(S(=O)(=O)N3CCOCC3)cc2)c1,-15.8%,i,?,0.9%,2.4%,-1.2%
Cc1cc(N2CCCC2)ccc1/C=C1/C(=O)N(C)C(=S)N1C,8.2µM*,?,?,?,9.2µM*,-18.1%
COc1cccc(C(=O)NCCCn2ccnc2)c1,5.2%,i,i,18.2%,-5.2%,8.8%
C=CCn1c(C)c(C(C)=O)c(N2CCN(c3ccccc3)CC2)nc1=S,?,i,i,-5.3%,?,4.2%
Cc1cc(C(=O)CCl)c(C)n1-c1cccc(S(=O)(=O)N2CCOCC2)c1,2.31µM*,i,16.4µM*,23.1µM*,1.3µM*,?
O=C(c1ccc(Cn2c(=S)[nH]c3ccc(N4CCOCC4)cc3c2=O)cc1)N1CCN(c2ccc(F)cc2)CC1,16.4µM*,i,?,-2.8%,16.4µM*,-13.1%
COc1ccc(NC2=C(NC(C)=O)C(=O)c3ccccc3C2=O)cc1,18.4µM*,?,i,-26.2%,13µM*,?
COc1ccccc1C(=O)N/N=C/c1ccc2c(c1)OCO2,-14.8%,i,i,17.7%,-2.0%,14.6%
O=C(NNC(=S)NC(=O)c1ccccc1)c1ccc(O)cc1,9.2µM*,?,i,-23.4%,16.4µM*,?
CCc1cc(C(=O)NCc2c(C)ncc3c2CCN(C(=O)C2=CCCC2)C3)no1,-10.7%,.,.,.,12.1%[9.04 µM],.
Cc1cccc2c1-c1sc(C(=O)N3CCN(c4ccccc4)CC3)cc1CO2,16.4µM*,i,i,.,8.2µM*,.
O=C(Cn1nnc(-c2cccc(C(F)(F)F)c2)n1)NC1CCCC1,?,i,i,-9.0%,-16.4%,-11.3%
CCCCCCCCN1[C@@H](CC(=O)OCC)c2cc(F)ccc2S1(=O)=O,?,?,14.6µM*!,-0.4%,?,-5.5%
CCCCc1ncc(CN2CCN(Cc3ccc(C)cc3)C(CCO)C2)[nH]1 (stereo not given),-19.8%,i,i,-8.5%,-17.7%,-3.1%
COc1ccc(CNC(=O)C2(CC3CC(c4ccccc4)=NO3)CCN(C(=O)CCCCCBr)CC2)cc1 (stereo not given),?,i,i,-6.1%,9.2µM*,-4.3%
COc1ccc(NC(=O)c2nnn(Cc3ccccc3C)c2N)c(OC)c1,6.51µM*,?,i,.,-28.1%,.
CC(=O)OCC#CCSc1nnc(-c2cccc(Br)c2)o1,-18.4%,i,i,.,-18.2%,.
CCOc1cc2[nH]c(=S)n(Cc3ccc(C)o3)c(=O)c2cc1OCC,-29.6%,i,i,13.6%,29.1µM*,11.6%
O=C(NNC(=S)NC(=O)c1ccccc1[N+](=O)[O-])c1ccccc1,?,i,i,-16.1%,?,-28.0%
SMILES,DT40 TDP1 no CPT,KB-3-1 cytotox,KB-V1 cytotox,HT1080NT lethal,DT40 TDP1 CPT,HT1080 IDH1KD tx
COc1cc(/C=N/NC(=O)CSc2n[nH]c(=O)[nH]c2=O)cc(OC)c1O,2.4%,i,i,0.3%,18.1%,7.7%
CCOC(=O)c1c(C)[nH]c(C)c1C(=O)COC(=O)COc1ccc(Cl)c(C)c1,4.7%,i,?,2.2%,1.4%,9.2%
NC[C@@H]1O[C@H](C23CC4CC(CC(C4)C2)C3)Cc2c1ccc(O)c2O,23.1µM*,?,?,?,23.1µM*,?
NNC(=O)c1cc(Br)cs1,10.5%,i,i,5.9%,?,3.9%
CC(C)CCN1C(=O)CCC1(C)C(=O)NC1CCCCCCC1 (stereo not given),-8.7%,i,i,0.0%,?,-3.6%
Cc1cccc(C)c1-n1nnnc1C(C1CC1)N1CCN(C/C=C/c2ccccc2)CC1 (stereo not given),?,i,i,?,?,?
O=C(C1CCN(S(=O)(=O)N2CCOCC2)CC1)N1CCN(Cc2ccccc2)CC1,1.8%,i,i,9.4%,1.9%,9.4%
CCOC(=O)c1c(NC(N)=O)sc(C)c1C,-11.3%,i,?,0.1%,-24.0%,4.3%
CSc1ccc(C(=O)C2CCCN(C(=O)c3nn(C)c(=O)c4ccccc34)C2)cc1 (stereo not given),16.4µM*,?,i,?,?,?
CCOc1ccc(NC(=O)Nc2cc(C)ccc2F)cc1,-14.9%,i,13µM*,?,?,?
O=C(Nc1ccc(O)cc1)c1cc2ccccc2c(=O)s1,16.4µM*,i,?,-26.9%,?,?
O=C(Nc1cc(S(=O)(=O)N2CCCCC2)ccc1Cl)C1=NN(c2ccccc2)C(=O)CC1,8.2µM*,i,i,4.7%,?,0.8%
COc1ccc(C(=O)Nc2ccc3c(c2)N(C2CCCC2)C(=O)c2ccccc2S3)cc1OC,5.17µM*,i,i,.,10.3µM*,.
